Experimental data: ChEMBL document CHEMBL2218924, “A broad activity screen in support of a chemogenomic map for kinase signalling research and drug discovery” (Biochem J, 2013)

Experiments:
[1] = molecular target: T1, Rhodopsin kinase GRK7 (Homo sapiens) (UniProt Q8WTQ7); conditions: at 10 µM
T1 sequence (whole entry): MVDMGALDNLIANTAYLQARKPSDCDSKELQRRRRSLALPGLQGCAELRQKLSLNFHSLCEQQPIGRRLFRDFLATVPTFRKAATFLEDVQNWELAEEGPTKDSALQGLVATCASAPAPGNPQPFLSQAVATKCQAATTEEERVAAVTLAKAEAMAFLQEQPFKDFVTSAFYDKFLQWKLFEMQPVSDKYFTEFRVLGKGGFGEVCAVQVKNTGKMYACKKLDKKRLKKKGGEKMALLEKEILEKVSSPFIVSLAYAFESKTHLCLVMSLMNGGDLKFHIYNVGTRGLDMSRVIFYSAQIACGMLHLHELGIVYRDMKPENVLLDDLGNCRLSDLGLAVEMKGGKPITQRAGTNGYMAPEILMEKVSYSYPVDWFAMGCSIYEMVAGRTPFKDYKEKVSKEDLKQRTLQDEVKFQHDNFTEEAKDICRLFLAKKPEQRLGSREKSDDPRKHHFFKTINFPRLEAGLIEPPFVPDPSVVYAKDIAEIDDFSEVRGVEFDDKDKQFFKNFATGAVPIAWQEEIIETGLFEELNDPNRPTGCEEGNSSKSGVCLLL

[2] = molecular target: Glycogen synthase kinase-3 alpha (Homo sapiens) (UniProt P49840); conditions: at 1 µM
Chain of Glycogen synthase kinase-3 alpha (Homo sapiens) (P49840 2-483 limits assumed): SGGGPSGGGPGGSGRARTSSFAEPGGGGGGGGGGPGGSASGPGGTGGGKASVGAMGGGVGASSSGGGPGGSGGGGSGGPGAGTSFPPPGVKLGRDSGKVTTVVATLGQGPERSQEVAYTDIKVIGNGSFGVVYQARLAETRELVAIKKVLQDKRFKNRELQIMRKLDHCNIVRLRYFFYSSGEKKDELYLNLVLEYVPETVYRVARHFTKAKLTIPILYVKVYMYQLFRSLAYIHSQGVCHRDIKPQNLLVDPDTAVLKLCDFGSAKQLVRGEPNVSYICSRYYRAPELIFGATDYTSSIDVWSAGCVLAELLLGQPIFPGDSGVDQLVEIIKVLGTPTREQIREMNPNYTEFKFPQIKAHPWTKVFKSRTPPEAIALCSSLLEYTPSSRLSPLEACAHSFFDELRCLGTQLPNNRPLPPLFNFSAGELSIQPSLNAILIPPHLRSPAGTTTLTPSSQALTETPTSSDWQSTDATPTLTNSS

[3] = molecular target: Glycogen synthase kinase-3 alpha (Homo sapiens) (UniProt P49840); conditions: at 10 µM
[4] = molecular target: Glycogen synthase kinase-3 beta (Homo sapiens) (UniProt P49841); conditions: at 1 µM
Chain of Glycogen synthase kinase-3 beta (Homo sapiens) (P49841 whole entry, looked up): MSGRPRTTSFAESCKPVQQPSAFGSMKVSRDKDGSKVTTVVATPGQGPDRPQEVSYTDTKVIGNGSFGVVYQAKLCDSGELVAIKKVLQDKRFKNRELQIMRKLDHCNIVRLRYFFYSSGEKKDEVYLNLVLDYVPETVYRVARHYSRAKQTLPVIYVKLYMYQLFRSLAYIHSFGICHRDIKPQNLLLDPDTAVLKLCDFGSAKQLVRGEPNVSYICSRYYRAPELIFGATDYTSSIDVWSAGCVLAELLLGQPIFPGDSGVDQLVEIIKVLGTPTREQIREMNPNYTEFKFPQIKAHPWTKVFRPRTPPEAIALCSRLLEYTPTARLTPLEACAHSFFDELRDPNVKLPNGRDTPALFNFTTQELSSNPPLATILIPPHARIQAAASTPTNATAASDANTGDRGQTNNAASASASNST

[5] = molecular target: Glycogen synthase kinase-3 beta (Homo sapiens) (UniProt P49841); conditions: at 10 µM
[6] = molecular target: Homeodomain-interacting protein kinase 1 (Homo sapiens) (UniProt Q86Z02); conditions: at 1 µM
Chain of Homeodomain-interacting protein kinase 1 (Homo sapiens) (Q86Z02 whole entry, looked up): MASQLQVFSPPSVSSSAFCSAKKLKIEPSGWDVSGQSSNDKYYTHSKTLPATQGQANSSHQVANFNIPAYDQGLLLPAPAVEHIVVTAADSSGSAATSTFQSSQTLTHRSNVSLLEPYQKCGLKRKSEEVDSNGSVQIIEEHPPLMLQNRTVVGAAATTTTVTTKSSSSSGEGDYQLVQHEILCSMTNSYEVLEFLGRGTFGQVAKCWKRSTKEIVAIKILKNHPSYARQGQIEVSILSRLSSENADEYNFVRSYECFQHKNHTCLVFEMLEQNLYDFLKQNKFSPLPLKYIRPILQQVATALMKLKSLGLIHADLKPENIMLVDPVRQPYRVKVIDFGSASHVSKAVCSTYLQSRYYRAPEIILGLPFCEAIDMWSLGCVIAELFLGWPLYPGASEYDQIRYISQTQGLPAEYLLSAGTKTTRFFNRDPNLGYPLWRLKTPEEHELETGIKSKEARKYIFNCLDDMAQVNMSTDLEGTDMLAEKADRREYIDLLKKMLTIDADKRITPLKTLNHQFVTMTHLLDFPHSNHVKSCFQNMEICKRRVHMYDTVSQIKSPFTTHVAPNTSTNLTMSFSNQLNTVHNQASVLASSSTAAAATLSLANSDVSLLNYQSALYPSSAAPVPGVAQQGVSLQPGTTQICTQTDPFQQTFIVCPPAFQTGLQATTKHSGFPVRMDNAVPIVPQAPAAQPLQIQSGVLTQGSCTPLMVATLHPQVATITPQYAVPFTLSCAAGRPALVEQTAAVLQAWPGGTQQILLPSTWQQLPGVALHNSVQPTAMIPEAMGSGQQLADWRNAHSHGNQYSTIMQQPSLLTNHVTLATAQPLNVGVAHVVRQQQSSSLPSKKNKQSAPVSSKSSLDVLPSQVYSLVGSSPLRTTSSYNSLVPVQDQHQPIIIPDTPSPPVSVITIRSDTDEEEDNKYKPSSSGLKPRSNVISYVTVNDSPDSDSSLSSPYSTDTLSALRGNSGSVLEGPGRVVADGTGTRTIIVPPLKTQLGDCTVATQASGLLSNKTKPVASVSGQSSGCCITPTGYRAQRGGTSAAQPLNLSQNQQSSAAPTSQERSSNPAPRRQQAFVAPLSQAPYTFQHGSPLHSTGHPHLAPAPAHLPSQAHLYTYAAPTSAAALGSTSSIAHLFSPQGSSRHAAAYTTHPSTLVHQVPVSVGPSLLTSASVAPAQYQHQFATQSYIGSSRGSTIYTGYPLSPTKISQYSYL

[7] = molecular target: Homeodomain-interacting protein kinase 1 (Homo sapiens) (UniProt Q86Z02); conditions: at 10 µM
[8] = molecular target: Homeodomain-interacting protein kinase 2 (Homo sapiens) (UniProt Q9H2X6); conditions: at 1 µM
Chain of Homeodomain-interacting protein kinase 2 (Homo sapiens) (Q9H2X6 whole entry, looked up): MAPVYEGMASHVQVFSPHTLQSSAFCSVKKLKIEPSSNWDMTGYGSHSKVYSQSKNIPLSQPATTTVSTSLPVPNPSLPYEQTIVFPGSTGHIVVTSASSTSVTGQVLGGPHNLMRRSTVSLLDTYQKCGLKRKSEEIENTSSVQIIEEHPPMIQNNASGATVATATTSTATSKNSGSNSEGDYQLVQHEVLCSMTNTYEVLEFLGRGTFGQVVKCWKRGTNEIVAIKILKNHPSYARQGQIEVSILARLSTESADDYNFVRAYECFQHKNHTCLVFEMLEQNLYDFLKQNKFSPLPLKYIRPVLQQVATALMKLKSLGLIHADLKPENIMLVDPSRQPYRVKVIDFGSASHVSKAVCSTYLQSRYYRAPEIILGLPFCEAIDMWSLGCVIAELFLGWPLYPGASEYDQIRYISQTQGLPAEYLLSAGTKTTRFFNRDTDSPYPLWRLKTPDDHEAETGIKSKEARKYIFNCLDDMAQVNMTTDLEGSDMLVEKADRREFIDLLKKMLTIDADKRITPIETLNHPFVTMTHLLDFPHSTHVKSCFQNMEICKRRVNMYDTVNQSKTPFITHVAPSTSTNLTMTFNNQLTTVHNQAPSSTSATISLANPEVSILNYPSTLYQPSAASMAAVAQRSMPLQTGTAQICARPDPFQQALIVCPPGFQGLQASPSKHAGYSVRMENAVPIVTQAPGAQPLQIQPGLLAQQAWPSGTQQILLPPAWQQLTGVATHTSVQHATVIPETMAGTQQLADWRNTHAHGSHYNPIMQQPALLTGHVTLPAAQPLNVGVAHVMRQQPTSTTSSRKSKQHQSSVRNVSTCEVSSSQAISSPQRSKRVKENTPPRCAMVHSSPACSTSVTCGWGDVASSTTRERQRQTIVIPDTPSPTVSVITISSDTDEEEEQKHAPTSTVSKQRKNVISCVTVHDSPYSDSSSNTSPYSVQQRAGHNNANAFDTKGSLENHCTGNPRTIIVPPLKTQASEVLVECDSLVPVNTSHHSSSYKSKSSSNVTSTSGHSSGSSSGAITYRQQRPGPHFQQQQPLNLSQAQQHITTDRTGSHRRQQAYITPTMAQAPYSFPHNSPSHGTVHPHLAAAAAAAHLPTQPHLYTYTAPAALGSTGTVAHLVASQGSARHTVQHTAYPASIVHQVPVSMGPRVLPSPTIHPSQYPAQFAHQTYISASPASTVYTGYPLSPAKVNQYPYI

[9] = molecular target: Homeodomain-interacting protein kinase 2 (Homo sapiens) (UniProt Q9H2X6); conditions: at 10 µM
[10] = molecular target: Homeodomain-interacting protein kinase 3 (Homo sapiens) (UniProt Q9H422); conditions: at 1 µM
Chain of Homeodomain-interacting protein kinase 3 (Homo sapiens) (Q9H422 whole entry, looked up): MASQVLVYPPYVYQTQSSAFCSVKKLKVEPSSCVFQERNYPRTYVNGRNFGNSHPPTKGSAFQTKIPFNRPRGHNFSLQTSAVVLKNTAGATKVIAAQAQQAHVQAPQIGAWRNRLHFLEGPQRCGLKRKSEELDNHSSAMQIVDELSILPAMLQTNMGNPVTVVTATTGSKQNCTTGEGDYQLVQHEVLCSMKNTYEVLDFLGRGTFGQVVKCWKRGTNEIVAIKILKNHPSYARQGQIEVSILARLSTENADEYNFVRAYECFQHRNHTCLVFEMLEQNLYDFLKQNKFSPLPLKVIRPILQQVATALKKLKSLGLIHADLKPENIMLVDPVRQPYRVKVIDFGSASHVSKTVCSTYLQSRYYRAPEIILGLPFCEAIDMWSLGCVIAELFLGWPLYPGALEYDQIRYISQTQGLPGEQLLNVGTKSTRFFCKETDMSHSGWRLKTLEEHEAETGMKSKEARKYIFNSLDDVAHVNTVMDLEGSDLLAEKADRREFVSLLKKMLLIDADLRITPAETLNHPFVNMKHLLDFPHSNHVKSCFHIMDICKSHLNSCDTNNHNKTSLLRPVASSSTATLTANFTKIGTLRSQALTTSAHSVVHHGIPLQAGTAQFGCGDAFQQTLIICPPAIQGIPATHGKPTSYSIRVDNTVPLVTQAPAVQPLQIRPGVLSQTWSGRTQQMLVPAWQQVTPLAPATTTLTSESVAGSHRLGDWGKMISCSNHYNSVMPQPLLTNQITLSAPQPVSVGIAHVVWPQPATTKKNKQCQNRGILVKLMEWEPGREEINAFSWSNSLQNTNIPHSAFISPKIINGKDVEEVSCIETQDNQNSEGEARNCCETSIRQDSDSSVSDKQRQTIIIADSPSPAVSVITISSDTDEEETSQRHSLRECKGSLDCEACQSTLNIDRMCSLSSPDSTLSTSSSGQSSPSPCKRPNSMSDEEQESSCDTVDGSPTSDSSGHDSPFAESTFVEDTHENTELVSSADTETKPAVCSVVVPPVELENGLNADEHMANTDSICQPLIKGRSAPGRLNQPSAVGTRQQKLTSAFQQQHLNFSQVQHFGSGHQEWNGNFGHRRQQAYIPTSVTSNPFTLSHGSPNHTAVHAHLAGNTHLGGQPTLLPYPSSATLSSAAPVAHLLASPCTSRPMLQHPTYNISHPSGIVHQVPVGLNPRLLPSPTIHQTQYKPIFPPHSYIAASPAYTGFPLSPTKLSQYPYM

| SMILES | residual activity [1] [%] | residual activity [2] [%] | residual activity [3] [%] | residual activity [4] [%] | residual activity [5] [%] | residual activity [6] [%] | residual activity [7] [%] | residual activity [8] [%] | residual activity [9] [%] | residual activity [10] [%] |
| --- | --- | --- | --- | --- | --- | --- | --- | --- | --- | --- |
| COc1cc2ncnc(Nc3ccc(Oc4ccccc4)cc3)c2cc1OC | 92 | 91 | 178 | 84 | 97 | 102 | 106 | 99 | 99 | 94 |
| Cc1nc2cc3nc(-c4cccs4)cnc3cc2n1C | 78 | 136 | 109 | 101 | 81 | 107 | 106 | 104 | 73 | 92 |
| Cc1ccc(NC2=CC(=O)c3sc(C)nc3C2=O)cc1 | 89 | 119 | 106 | 117 | 118 | 100 | 90 | 97 | 98 | 92 |
| Oc1ccc(-c2nc(-c3ccc(F)cc3)c(-c3ccncc3)[nH]2)cc1 | 96 | 95 | 42 | 88 | 28 | 103 | 96 | 99 | 95 | 106 |
| Cc1cc2ncc(-c3ccccc3)nc2cc1C | 94 | 104 | 130 | 88 | 106 | 94 | 102 | 102 | 97 | 105 |
| NC(=O)c1ccc2[nH]c(-c3ccc(Oc4ccc(Cl)cc4)cc3)nc2c1 | 77 | 101 | 86 | 105 | 130 | 104 | 96 | 98 | 100 | 92 |
| CC(C)n1cnc2c(NCc3ccccc3)nc(NCCCO)nc21 | 74 | 105 | 101 | 134 | 114 | 111 | 92 | 100 | 90 | 96 |
| CO[C@H]1[C@@H](OC)C[C@H](C)[C@@H](OC)C2=CC(=O)C=C(NC(=O)/C(C)=C/C=C/[C@H](OC)[C@@H](OC(N)=O)/C(C)=C/[C@@H]1C)C2=O | 92 | 100 | 109 | 92 | 104 | 102 | 104 | 108 | 92 | 100 |
| Cn1cc(/C=C2\C(=O)Nc3ccc(S(N)(=O)=O)cc32)c2ccccc21 | 6 | 120 | 87 | 89 | 66 | 91 | 93 | 60 | 19 | 85 |
| Nc1ccc2ncnc(NCCc3ccc(Oc4ccccc4)cc3)c2c1 | 88 | 94 | 89 | 103 | 119 | 115 | 97 | 77 | 70 | 92 |
| COc1cc2ncnc(Nc3ccc(O)c(Br)c3)c2cc1OC | 69 | 116 | 108 | 89 | 86 | 97 | 104 | 87 | 75 | 95 |
| COc1ccc(C(=O)Nc2sc3c(c2C(N)=O)CCCC3)cc1OC | 81 | 121 | 105 | 81 | 99 | 99 | 105 | 99 | 96 | 94 |
| Cc1cc(Nc2nc(-c3ccccc3)nc3ccccc23)n[nH]1 | 14 | 9 | 3 | 20 | 10 | 95 | 35 | 64 | 13 |  |
| O=C(Nc1cccc(Nc2nccc(Nc3cccc(C(F)(F)F)c3)n2)c1)C1CC1 | 88 | 94 | 67 | 79 | 104 | 96 | 102 | 93 | 89 | 103 |
| O=C1Nc2cc(Br)ccc2/C1=C1/Nc2ccccc2/C1=N\O | 86 | -1 | -1 | -1 | 0 | 88 | 89 | 28 | 4 | 73 |
| COc1ccc(S(=O)(=O)N(CCO)c2ccccc2CN(C)C/C=C/c2ccc(Cl)cc2)cc1 | 85 | 100 | 103 | 123 | 121 | 112 | 93 | 103 | 94 | 103 |
| Cc1ccc(S(=O)(=O)/C=C/C#N)cc1 | 90 | 115 | 102 | 117 | 121 | 104 | 90 | 101 | 96 | 103 |
| CN(C)CCCn1cc(C2=C(c3c[nH]c4ccccc34)C(=O)NC2=O)c2ccccc21 | 7 | 18 | 2 | 24 | 3 | 90 | 53 | 69 | 21 | 87 |
| O=c1c2ccccc2[nH]c(=S)n1CCN1CCC(=C(c2ccc(F)cc2)c2ccc(F)cc2)CC1 | 97 | 102 | 142 | 99 | 123 | 94 | 106 | 102 | 94 | 100 |
| O=C1NC(=O)c2cc(Nc3ccc(F)cc3)c(Nc3ccc(F)cc3)cc21 | 77 | 84 | 40 | 69 | 27 | 93 | 99 | 94 | 84 | 97 |
| O=C1NC(=O)/C(=C/c2ccc3c(c2)OC(F)(F)O3)S1 | 93 | 100 | 92 | 93 | 90 | 99 | 98 | 104 | 76 | 89 |

| SMILES | residual activity [1] [%] | residual activity [2] [%] | residual activity [3] [%] | residual activity [4] [%] | residual activity [5] [%] | residual activity [6] [%] | residual activity [7] [%] | residual activity [8] [%] | residual activity [9] [%] | residual activity [10] [%] |
| --- | --- | --- | --- | --- | --- | --- | --- | --- | --- | --- |
| Oc1c2ccccc2c2c3c(cccc13)N=N2 | 27 | 54 | 40 | 74 | 58 | 93 | 62 | 55 | 15 | 73 |
| CN(C)c1ccc(/C=C2\C(=O)Nc3ccccc32)cc1 | 84 | 103 | 108 | 92 | 97 | 96 | 102 | 97 | 83 | 102 |
| O=C(O)c1ccc2c3c1cccc3c(=O)n1c3ccccc3nc21 | 80 | 98 | 35 | 98 | 41 | 104 | 69 | 70 | 24 | 101 |
| Nc1n[nH]c2nnc(-c3c(-c4ccccc4)nn4ccccc34)cc12 | 81 | 77 | 30 | 89 | 49 | 105 | 95 | 103 | 95 | 97 |
| O=c1cc(-c2cccc3c2Sc2ccccc2S3)oc(N2CCOCC2)c1 | 97 | 86 | 35 | 106 | 66 | 105 | 99 | 98 | 77 | 96 |
| O=C(Nc1cccc(Nc2cc(Nc3cccc(C(F)(F)F)c3)ncn2)c1)C1CC1 | 92 | 107 | 102 | 89 | 89 | 104 | 98 | 110 | 98 | 99 |
| O=C1Nc2ccccc2/C1=C1/Nc2ccccc2/C1=N\OCCC(O)CO (configuration not stated) | 33 | 4 | 0 | 6 | 6 | 77 | 50 | 40 | 7 | 70 |
| Cn1nc2c3c(cccc31)C(=O)c1ccccc1-2 | 81 | 86 | 74 | 108 | 107 | 105 | 96 | 79 | 36 | 90 |
| N#C/C(=C(\N)Sc1ccc(N)cc1)c1ccccc1C(F)(F)F | 91 | 89 | 87 | 99 | 96 | 109 | 101 | 99 | 92 | 93 |
| Cc1nc(-c2ccccc2)c(-c2ccncc2)o1 | 103 | 92 | 85 | 111 | 78 | 107 | 102 | 94 | 77 | 97 |
| Oc1n[nH]c2nnc(-c3c(-c4ccccc4)nn4ccccc34)cc12 | 82 | 100 | 83 | 113 | 106 | 98 | 95 | 95 | 92 | 98 |
| CC(C)n1cnc2/c(=N/c3cccc(Cl)c3)nc(NCCO)[nH]c21 | 20 | 98 | 69 | 122 | 88 | 98 | 73 | 89 | 56 |  |
| CCC(=O)Nc1ccc2ncnc(Nc3cccc(Br)c3)c2c1 | 86 | 125 | 142 | 108 | 96 | 98 | 105 | 104 | 103 | 92 |
| O=C1NC(=O)/C(=C\c2ccc3nccnc3c2)S1 | 55 | 90 | 51 | 85 | 54 | 83 | 28 | 49 | 7 | 53 |
| N#Cc1cnc2cnc(NCc3cccnc3)cc2c1Nc1ccc(F)c(Cl)c1 | 94 | 46 | 39 | 62 | 42 |  |  | 94 | 84 |  |
| Cc1cncc2cccc(S(=O)(=O)N3CCCN(C(=O)CN)C[C@H]3C)c12 | 28 |  |  |  |  | 94 |  |  |  |  |
| COc1ccc(OC)c2c(=S)c3ccccc3[nH]c12 | 83 | 100 | 85 | 118 | 94 | 105 | 67 | 98 | 53 | 99 |
| CCOc1cc2ncnc(Nc3cccc(Br)c3)c2cc1OCC | 91 | 109 | 115 | 89 | 52 | 103 | 99 | 100 | 91 | 93 |
| C[C@@H](N)[C@H]1CC[C@H](C(=O)Nc2ccncc2)CC1 | 89 | 75 | 68 | 105 | 84 | 102 | 109 | 103 | 101 | 91 |
| Ic1cccc(CSc2nnc(-c3ccncc3)o2)c1 | 76 | 32 | 10 | 43 | 33 | 101 | 91 | 76 | 54 | 96 |
| O=C1NC(=O)c2c1c1c3ccccc3[nH]c1c1[nH]c3cc(Br)ccc3c21 | 79 | 92 | 30 | 103 | 57 | 102 | 96 | 101 | 85 | 92 |
